Data as given in the supplement of paper PMC12340641.
± gives the standard deviation of the averaged measurements.

Target: IKZF1 (dCK*-IKZF1 fusion in HEK293FT) (UniProt Q13422)
Test: inhibition of IKZF1 HTRF signal (DMSO = 0%, pomalidomide 10 uM = 100%); higher = lower IKZF1 protein level
Conditions: compound concentration: 5 uM, overnight (~20 h)
Procedure, shortened: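 Compound was tested at 5 μM in single wells on HEK293FT cells (2000/well, 384-well) stably carrying an IKZF1 fusion, overnight at 37 °C. Total IKZF1 was measured in lysates with a commercial HTRF antibody kit as the background-subtracted 665/620 nm time-resolved FRET ratio. The reported figure is percent inhibition of IKZF1 signal, scaled per plate between vehicle and a reference degrader. The vehicle anchor was 0% and the degrader anchor 100%.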

Sequence of IKZF1 (dCK*-IKZF1 fusion in HEK293FT) (Q13422 whole entry, looked up, the tested form may be a part): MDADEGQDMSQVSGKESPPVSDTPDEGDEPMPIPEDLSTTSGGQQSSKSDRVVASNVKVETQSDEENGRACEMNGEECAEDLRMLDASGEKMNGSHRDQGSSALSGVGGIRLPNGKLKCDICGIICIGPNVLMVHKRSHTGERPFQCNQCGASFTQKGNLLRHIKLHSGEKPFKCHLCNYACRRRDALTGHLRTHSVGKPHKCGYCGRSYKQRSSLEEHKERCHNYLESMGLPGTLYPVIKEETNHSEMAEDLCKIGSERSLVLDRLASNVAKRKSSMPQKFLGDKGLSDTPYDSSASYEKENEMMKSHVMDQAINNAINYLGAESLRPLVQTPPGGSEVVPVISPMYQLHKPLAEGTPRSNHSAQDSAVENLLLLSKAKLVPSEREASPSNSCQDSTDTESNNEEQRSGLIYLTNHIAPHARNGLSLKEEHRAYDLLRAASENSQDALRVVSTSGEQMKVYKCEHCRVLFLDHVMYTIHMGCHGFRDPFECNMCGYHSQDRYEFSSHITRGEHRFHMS

SMILES | inhibition of IKZF1 HTRF signal [%]
O=c1[nH]c2ccccc2n1C1CCN(CCCC(c2ccc(F)cc2)c2ccc(F)cc2)CC1 [Pimozide] | -27.8
Cc1cc(O)c2c(=O)c3c(O)cc(O)c4c5c(O)cc(O)c6c(=O)c7c(O)cc(C)c8c1c2c(c34)c(c78)c65 [Hypericin] | 13.4
CC[C@H]1CN2CCc3cc(OC)c(OC)cc3C2C[C@@H]1CC1NCCc2cc(OC)c(OC)cc21 (some centres undefined) | 38.3
CN(C)C(=S)SSC(=S)N(C)C | -13.8
COc1ccc2c(c1)/C(=C/c1cnc[nH]1)C(=O)N2 | -35.9
CC[C@@H](C(=O)O)C1CC[C@H](C)C([C@@H](C)[C@H](O)[C@H](C)C(=O)[C@H](CC)C2O[C@]3(C=C[C@@H](O)[C@]4(CC[C@@](C)(C5CC[C@](O)(CC)[C@H](C)O5)O4)O3)[C@H](C)C[C@@H]2C)O1 (some centres undefined) [Salinomycin (Procoxacin)] | -5.47
C[C@]12CC[C@H](O)C[C@H]1CC[C@@H]1[C@@H]2C[C@@H](O)[C@]2(C)[C@@H](C3=CC(=O)OC3)CC[C@]12O [Digoxigenin] | 22.7
Fc1ccc(C(OCCN2CCN(C/C=C/c3ccccc3)CC2)c2ccc(F)cc2)cc1 | -25.2
COc1cc2c(c(OC)c1OC)-c1ccc(OC)c(=O)cc1[C@@H](NC(C)=O)CC2 [Colchicine] | 17.9 ± 34
